More than one record can exist for a structure, and the calls need not agree. Calls of active or inactive are those of the source. How the source made its calls: active means hit-call score of the fitted dose curve at least 0.9, where 1 is the maximum; inactive means score below 0.9.
Target: Aryl hydrocarbon receptor (Homo sapiens) (UniProt P35869)
Assay: ATG_Ahr_CIS: Attagene CIS-FACTORIAL HepG2 Assay for human Aryl Hydrocarbon Receptor (Ahr) (AID 2282930)
Conditions: HepG2 AhR cis-factorial reporter transcription; actives raise or lower the signal
Summary of the method: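 Values derive from bidirectional fitting against DMSO negative control. Underlying signal: cis-element reporter mRNA in transiently transfected HepG2, harvested 24 h post-dose and measured by RT-PCR plus capillary electrophoresis.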

Aryl hydrocarbon receptor (Homo sapiens), sequence (P35869 whole entry, looked up): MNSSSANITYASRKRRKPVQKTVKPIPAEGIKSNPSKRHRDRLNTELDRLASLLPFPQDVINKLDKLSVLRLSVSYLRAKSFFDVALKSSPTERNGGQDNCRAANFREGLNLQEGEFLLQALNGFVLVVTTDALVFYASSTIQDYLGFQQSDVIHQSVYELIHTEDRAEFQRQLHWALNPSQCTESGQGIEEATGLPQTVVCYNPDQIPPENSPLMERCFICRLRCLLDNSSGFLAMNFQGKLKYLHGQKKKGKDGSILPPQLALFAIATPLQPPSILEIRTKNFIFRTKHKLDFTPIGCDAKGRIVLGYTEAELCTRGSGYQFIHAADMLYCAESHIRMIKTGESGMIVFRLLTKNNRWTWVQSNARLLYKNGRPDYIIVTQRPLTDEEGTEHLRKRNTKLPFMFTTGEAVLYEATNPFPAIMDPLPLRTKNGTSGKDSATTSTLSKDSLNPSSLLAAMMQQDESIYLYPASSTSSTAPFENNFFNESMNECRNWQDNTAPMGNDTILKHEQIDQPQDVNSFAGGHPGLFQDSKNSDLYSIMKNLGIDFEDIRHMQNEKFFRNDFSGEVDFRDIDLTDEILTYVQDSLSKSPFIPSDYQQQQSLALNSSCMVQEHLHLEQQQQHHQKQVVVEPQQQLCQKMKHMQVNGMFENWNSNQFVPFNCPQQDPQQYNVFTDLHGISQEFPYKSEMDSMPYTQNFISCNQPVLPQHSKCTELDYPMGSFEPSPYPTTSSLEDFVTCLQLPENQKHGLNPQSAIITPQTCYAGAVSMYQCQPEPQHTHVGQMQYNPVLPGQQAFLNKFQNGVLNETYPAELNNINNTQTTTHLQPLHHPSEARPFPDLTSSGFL

Row | Compound | AC50 | outcome
1 | O=C(Nc1ccc(Cl)c(Cl)c1)c1cc(Cl)cc(Cl)c1O | 0.0441 µM (active) | 
2 | Cc1ccc(C(=O)c2ccccc2)cc1 |  | inactive
3 | CCO[Si](C)(C)OCC |  | inactive
4 | CC(=O)Nc1ccc(S(N)(=O)=O)cc1 |  | inactive
5 | COc1cccc(O)c1 |  | inactive
6 | Cn1sccc1=O |  | inactive
7 | c1ccc2c(c1)CCC2 |  | inactive
8 | Cc1ccccc1C(OCCN(C)C)c1ccccc1 (stereo not given) |  | inactive
9 | O=C(O)C(=O)O |  | inactive
10 | O=C1OC(=O)C(F)(F)C1(F)F |  | inactive
11 | CCCCCCCCCCCC |  | inactive

Tested on: not listed separately
Assay: ATG_AP_1_CIS: Attagene CIS-FACTORIAL HepG2 Assay for human Activator Protein 1 (AP-1) (AID 2282931)
Conditions: HepG2 Attagene cis-factorial AP-1 reporter mRNA; actives raise or lower the signal
Summary of the method: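 Reporter transcripts were measured 24 h after dosing by RT-PCR and capillary electrophoresis of fluorescent fragments. Cells: HepG2 carrying transfected cis-regulated reporter constructs reading endogenous factor activity. Gain or loss fitted against DMSO.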

Row | Compound | outcome | AC50
12 | CCCCCCCC(OC)OC | inactive | 
13 | Cc1cc(C(=C2C=CC(=Nc3ccc(S(=O)(=O)O)cc3)C=C2)c2ccc(Nc3ccc(S(=O)(=O)O)cc3)cc2)cc(S(=O)(=O)O)c1N | inactive | 
14 | Clc1ccc(Nc2nnc(Cc3ccncc3)c3ccccc23)cc1 |  | 42 µM (active)
15 | Cc1ccc2ccc3ccc(C)cc3c2c1 | inactive | 
16 | OCC1CCC(CO)CC1 (stereo not given) | inactive | 
17 | O=S(=O)(O)c1ccccc1 | inactive | 
18 | CCOC=O | inactive | 
19 | O=C1OC2(c3ccccc31)c1cc(I)c(O)c(I)c1Oc1c2cc(I)c(O)c1I | inactive | 
20 | O=c1cc(-c2ccccc2)oc2ccc3ccccc3c12 | inactive | 
21 | Oc1ccc(Cc2ccccc2O)cc1 | inactive | 
22 | Oc1c(Cl)ccc(Cl)c1Cl | inactive | 
23 | C=CC(C)(CCC=C(C)C)OC(C)=O (stereo not given) | inactive | 
24 | c1cnc2c(c1)ccc1cccnc12 | inactive | 
25 | O=C(F)C(F)(F)C(F)(F)C(F)(F)C(=O)F | inactive | 
26 | O=P(O)(O)CCC(F)(F)C(F)(F)C(F)(F)C(F)(F)C(F)(F)C(F)(F)F | inactive | 
27 | FC(F)(F)C(F)(F)C(F)(F)C(F)(F)I | inactive | 
28 | Nc1ccc(O)c(C(=O)O)c1 | inactive | 
29 | CC(C)(O)C(=O)c1ccccc1 | inactive | 
30 | CC1CCC(C(=O)O)CC1 (stereo not given) | inactive | 
31 | O=C(Nc1ccc(Cl)c(Cl)c1)c1cc(Cl)cc(Cl)c1O | inactive | 
32 | Cc1ccc(C(=O)c2ccccc2)cc1 | inactive | 
33 | CCCCCCCCCC=CCC1CC(=O)OC1=O (stereo not given) | inactive | 
34 | CCO[Si](C)(C)OCC | inactive | 
35 | COc1cccc(O)c1 | inactive | 
36 | Cn1sccc1=O | inactive | 
37 | CC1=NN(c2ccccc2)C(=O)C1 | inactive | 
38 | O=C(O)C(=O)O | inactive | 
39 | CCOC(C)=O | inactive | 
40 | CCCCCCCCCCCC | inactive | 

Tested on: not listed separately
Assay: ATG_AP_2_CIS: Attagene CIS-FACTORIAL HepG2 Assay for human Activator Protein 2 (AP-2) (AID 2282932)
Conditions: HepG2 AP-2 cis-reporter, Attagene transcription factor profiling; AC50: actives raise or lower the signal unless noted; outcome: actives raise or lower the signal unless noted
Summary of the method: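 Bidirectional curve fitting against DMSO was applied to reporter mRNA signals from HepG2 cells 24 h after dosing. Cis-promoter reporter units, transiently transfected, were read by RT-PCR plus capillary electrophoresis.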

Row | Compound | outcome | AC50
41 | CCCCCCCC(OC)OC | inactive | 
42 | Clc1ccc(Nc2nnc(Cc3ccncc3)c3ccccc23)cc1 | inactive | 
43 | Cc1ccc2ccc3ccc(C)cc3c2c1 | inactive | 
44 | OCC1CCC(CO)CC1 (stereo not given) | inactive | 
45 | O=S(=O)(O)c1ccccc1 | inactive | 
46 | CCOC=O | inactive | 
47 | OCCN1CN(CCO)CN(CCO)C1 |  | 143 µM (active)
48 | O=C1OC2(c3ccccc31)c1cc(I)c(O)c(I)c1Oc1c2cc(I)c(O)c1I | inactive | 
49 | O=c1cc(-c2ccccc2)oc2ccc3ccccc3c12 | inactive | 
50 | O=C1Cc2ccccc2N1c1c(Cl)cccc1Cl | inactive | 
51 | Oc1ccc(Cc2ccccc2O)cc1 | inactive | 
52 | Oc1c(Cl)ccc(Cl)c1Cl | inactive | 
53 | c1cnc2c(c1)ccc1cccnc12 | inactive | 5.84 µM (active)
54 | O=C(F)C(F)(F)C(F)(F)C(F)(F)C(=O)F | inactive | 

Reference: PubChem BioAssay (EPA / NIEHS)
